# Values without a mark were called inactive.
# Test system: TDF
# Test: H1.0 immunofluorescence intensity relative to DMSO (% of DMSO); higher = stronger H1.0 induction, active = 120 or more
# Conditions: concentration: 10 µM; 24 h
# Summary of the method: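 For HCC1569 and TDF cells, compounds at 10 µM were applied for 24 h at 37 °C in triplicate in 384-well plates. Cells were fixed in 3.7% formaldehyde, stained for H1.0 and with DAPI, and imaged at ×10 over six fields per well. The endpoint, H1.0 nuclear intensity or cell number, is shown as percent of the plate control using the median of replicates. Positional effects were smoothed for HCC1569 only.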
# 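Note: TDF is a line of transformed human dermal fibroblasts of mesenchymal origin.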
row,SMILES,H1.0 immunofluorescence intensity
1,Cl.FC(F)(F)c1cccc(C2=CCN(CCc3ccc4ccccc4c3)CC2)c1,96.3
2,COC(=O)C(N)CCCN=C(N)N[N+](=O)[O-].Cl [NG-Nitro-L-arginine methyl ester hydrochloride],89.9
3,CC1=CC(=O)C2=C(C)CC(O)C3C(C)C(=O)OC3C12 (stereo unspecified) [Austricin],96.7
4,CC(=O)C1CCC2C3CCC4CC(O)CCC4(C)C3CCC12C (stereo not drawn) [5alpha-Pregnan-3alpha-ol-20-one],90.5
5,CCN1CC2(OC(=O)c3ccccc3NC(C)=O)CCC(OC)C34C1C(CC23)C1(O)CC(OC)C2CC4C1(O)C2OC (stereo unspecified) [Lappaconitine],100
6,COC1=CC(=O)OC(C=Cc2ccccc2)C1 (racemic),95.5
7,NC(Cc1ccc(N(CCCl)CCCl)cc1)C(=O)O (stereo unspecified) [Melphalan],104
8,Cl.Cl.Oc1ccc2c3c1OC1c4[nH]c5c(c4CC4(O)C(C2)N(CC2CC2)CCC314)CC1(O)C2Cc3ccc(O)c4c3C1(CCN2CC1CC1)C5O4 (stereo unspecified) [nor-Binaltorphimine dihydrochloride],94.9
9,CC(C)C1(NC(=O)C2CC3c4cccc5[nH]cc(c45)CC3N(C)C2)OC2(O)C3CCCN3C(=O)C(Cc3ccccc3)N2C1=O.CS(=O)(=O)O (stereo unspecified) [Dihydroergocristine methanesulfonate],106
10,C=CCN1CCC23c4c5ccc(O)c4OC2C(=O)CCC3(O)C1C5 (stereo unspecified) [Naloxone],99.5
11,COc1ccccc1CN[C@H]1C2CCN(CC2)[C@H]1C(c1ccccc1)c1ccccc1,105
12,CC(Cc1ccc2c(c1)OC(C(=O)[O-])(C(=O)[O-])O2)NCC(O)c1cccc(Cl)c1.[Na+].[Na+] (stereo unspecified),88.7
13,"COc1ccc2c(c1OC)C(=O)OC2C1c2cc3c(cc2CCN1C)OCO3 (single isomer, unassigned; (+)) [(+)-Hydrastine]",96.4
14,CCCN1CCCC(c2cccc(C#N)c2)C1.Cl (stereo not drawn) [S(-)-DS 121 hydrochloride],92.4
15,COC12CC(COC(=O)c3cncc(Br)c3)CN(C)C1Cc1cn(C)c3cccc2c13 (stereo unspecified) [Nicergoline],92.9
16,COC1C(O)C(C)OC(OC2CCC3(C=O)C(CCC4C3CCC3(C)C(C5=CC(=O)OC5)CCC43O)C2)C1O (stereo unspecified) [Peruvoside],107

row,SMILES,H1.0 immunofluorescence intensity
1,Cl.Oc1ccc2c3c1OC1C(O)CCC4(O)C(C2)N(CC2CCC2)CCC314 (stereo unspecified) [Nalbuphine hydrochloride],92.6
2,CC1CN(C2CCC(C#N)(c3ccc(F)cc3)CC2)CCC1(C(=O)O)c1ccccc1.Cl (stereo unspecified) [Levocabastine.HCl],102
3,COc1ccc(O)c(C(C)(C)C)c1,94.5
4,CC=C1CN2CCC34C(=C(CC=O)C1CC23)Nc1ccccc14 (stereo unspecified) [Norfluorocurarine],97.8
5,COc1ccc(C(=O)N2CCCC2=O)cc1 [Aniracetam],92.7
6,CN1CCC23CCCCC2C1Cc1ccc(O)cc13.O=C(O)C(O)C(O)C(=O)O [Dextrorphan D-tartrate],93.1
7,CN1C2CC(OC(=O)C(CO)c3ccccc3)CC1C1OC12 (stereo unspecified) [Scopolamine],94.4
8,CCOC(=O)c1ncn2c1C1CCCN1C(=O)c1cc(OC)ccc1-2 (stereo unspecified),88.2
9,CCn1cc(C(=O)O)c(=O)c2cc3c(cc21)OCO3 [Oxolinic acid],104
10,CCCCCN(C)CCC(O)(P(=O)([O-])O)P(=O)(O)O.[Na+],89.4
11,CC(C)(C)C1(O)CC2OC(=O)CC23C(=O)OC2OC(=O)C(O)C231 (stereo unspecified) [Bilobalide],96.7
12,CCCCCCCCCCCCCCCCOCC(O)COP(=O)([O-])OCC[N+](C)(C)C (stereo unspecified),97.4
13,CCN(C)C(=O)Oc1cccc([C@H](C)N(C)C)c1.O=C(O)C(O)C(O)C(=O)O,106
14,CC(=O)NBr [N-Bromoacetamide],96.8
15,"CCCC[N+]1(C)C2CC(OC(=O)C(CO)c3ccccc3)CC1C1OC12.[Br-] (single isomer, unassigned; (-)) [(-)-Scopolamine,n-Butyl-, bromide]",96

# Source: the supplement of paper PMC7156485
